bovine MsrA act – activates bovine MsrA enzyme; purified bovine MsrA, absorbance read-out; AID 602163; 0.3% of 360,000 active; activation, % at 10.6 µM; in the data active means activation above about 7.5%;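 further: 0% = vehicle and 100% = reference activator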
HTR5A inv ag – counter-screen for OPRM1-OPRD1 inverse agonists: human HTR5A inverse agonism; HTR5A cell line, luminescence; inhibition, % at 9.3 µM; 0.083% of 340,000 active; in the data active means inhibition mostly above about 23%, no sharp cut-off; inactive means mostly below about 18%;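 further: 0% = cells with DMSO and 100% = no-cell wells with DMSO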
MsrA inh – inhibitors of bovine MsrA | purified bovine MsrA, absorbance read-out | inhibition, % at 15.5 µM | 0.75% of 360,000 active; in the data active means inhibition above about 4.5%;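 further: 0% = vehicle wells with enzyme and 100% = reference inhibitor wells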
HTR5A ag ctr – counter-screen for OPRM1-OPRD1 agonists: human HTR5A agonism; HTR5A agonist assay, luminescence, cell-based; activation, % at 9.3 µM; 0.61% of 340,000 active; AID 504692; in the data active means activation mostly above about 9.5%, no sharp cut-off; inactive means mostly below about 7.6%;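 further: 0% = cells with vehicle only and 100% = reference agonist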
OPRM1-OPRD1 inv – inverse agonist of human OPRM1-OPRD1 heterodimerization. P35372+P41143. cell-based MOR-DOR heterodimer luminescence, inverse agonism. inhibition, % at 9.3 µM. 0.21% of 340,000 active. AID 504357; in the data active means inhibition above about 22%, passing the limit was not always enough;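 further: 0% = cells with DMSO and 100% = wells without cells with DMSO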
Target sequence (P35372 whole entry, looked up): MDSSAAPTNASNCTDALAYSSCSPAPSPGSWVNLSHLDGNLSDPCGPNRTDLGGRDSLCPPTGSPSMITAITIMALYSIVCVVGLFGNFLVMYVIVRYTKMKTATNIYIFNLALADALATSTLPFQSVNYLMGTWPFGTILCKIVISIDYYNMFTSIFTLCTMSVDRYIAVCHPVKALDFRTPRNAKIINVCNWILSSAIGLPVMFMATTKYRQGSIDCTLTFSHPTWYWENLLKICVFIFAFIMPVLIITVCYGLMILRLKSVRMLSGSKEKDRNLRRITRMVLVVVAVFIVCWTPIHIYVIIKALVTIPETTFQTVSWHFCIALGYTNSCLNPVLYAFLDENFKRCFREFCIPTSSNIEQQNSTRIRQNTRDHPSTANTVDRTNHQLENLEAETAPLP
Target sequence (P41143 whole entry, looked up): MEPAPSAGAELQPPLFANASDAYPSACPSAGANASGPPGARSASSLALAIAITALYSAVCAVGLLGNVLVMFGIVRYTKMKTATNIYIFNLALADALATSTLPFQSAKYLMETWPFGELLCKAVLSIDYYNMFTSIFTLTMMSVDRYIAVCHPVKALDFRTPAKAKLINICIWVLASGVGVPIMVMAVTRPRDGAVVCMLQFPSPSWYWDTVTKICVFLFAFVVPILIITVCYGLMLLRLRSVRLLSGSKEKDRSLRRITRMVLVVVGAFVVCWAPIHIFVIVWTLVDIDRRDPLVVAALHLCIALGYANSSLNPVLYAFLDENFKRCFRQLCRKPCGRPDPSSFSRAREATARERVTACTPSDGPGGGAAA
MOR-DOR ag – OPRM1-OPRD1 heterodimerization agonism. 0.3% of 340,000 active. cells, luminescence. AID 504326. P35372+P41143. activation, % at 9.3 µM;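 further: 0% = vehicle-treated cells and 100% = reference agonist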
MOR-DOR ag conf – OPRM1-OPRD1 heterodimer agonism, confirmation; shares compounds with MOR-DOR ag; cells, MOR-DOR heterodimerization, luminescence complementation; activation, % at 9.3 µM; 45% of 830 active;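 further: 0% = vehicle-treated cells and 100% = reference agonist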
HTR5A ag counter – counter-screen for OPRM1-OPRD1 agonists: human HTR5A agonism; activation, % at 9.3 µM; HTR5A agonist counterscreen, cell luminescence; AID 504905; 8% of 830 active; shares compounds with MOR-DOR ag; in the data active means activation above about 17%;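 further: 0% = vehicle-treated cells and 100% = reference agonist response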
* = called active by the depositor; i = inactive; nt = not tested or not shown. Most compounds without a hit are left out; they make up all but 1.9% or so of the library. Unless noted, no stated cut-off is given here; in the data, active means activation above about 18%; inactive means the rest.

SMILES | bovine MsrA act | HTR5A inv ag | MsrA inh | HTR5A ag ctr | OPRM1-OPRD1 inv | MOR-DOR ag | MOR-DOR ag conf | HTR5A ag counter
Cc1cc(NC(=O)CCl)nn1C | -8.4 | -18.5 | 0.3 | 6.5 | -468.6 | 91.3* | 1.1 | 1.9
CN1CC[C@]23c4c5ccc(O)c4OC2[C@H](O)C=CC3[C@H]1C5 (stereo partly drawn) | nt | -0.5 | nt | 0.2 | nt | nt | nt | 4.6
CCC(=O)OC1(Cc2ccc(CC)cc2)CC(C)N(C)CC1C (stereo not drawn) | -4.3 | -44.2 | 0.3 | 1.0 | -105.8 | 20.2* | 1.7 | 1.3
CCC(COC(=O)c1cc(OC)c(OC)c(OC)c1)(c1ccccc1)N(C)C (stereo not drawn) | -12.1 | 16.7 | 0.5 | -4.7 | -294.3 | 54.4* | 50.7* | 13.5
COc1ccc(CNCCc2c[nH]c3ccccc23)c(OC)c1C | -8.5 | -24.6 | -0.2 | 6.6 | -95.3 | 21.3* | 48.2* | 15.1
N#Cc1ccc(NC(=S)N2Cc3ccc(Br)cc3-n3nncc3C2)cc1 | nt | nt | 1.3 | nt | nt | nt | nt | nt
CC(=O)OC1CC[C@]2(C#N)[C@H]3CC[C@]4(C)[C@H](C5C=CC(=O)O5)CCC4(O)C3CCC2(O)C1 (stereo partly drawn) | -2.6 | -69.3 | -0.5 | 18.7* | -245.8 | 51.4* | 17.9 | 21.1*
CCC(=O)OC1(c2cccc(C)c2)CC(C)N(C)CC1C (stereo not drawn) | -0.8 | 3.0 | 0.2 | -1.2 | -313.3 | 64.2* | 65.8* | -0.1
CCC(C)N1C(=O)NC(=O)C2(Cc3c(ccc4ccccc34)N(C)C2)C1=O (stereo not drawn) | -3.5 | -29.7 | 0.0 | 13.5 | -126.1 | 20.2* | 214.6* | -1.2
CC12CC[C@H]3[C@@H](CCC4(O)C[C@H](O)CCC34/C=N/NC(=O)c3ccccc3O)C1(O)CCC2C1=CC(=O)OC1 (stereo partly drawn) | -2.4 | -29.5 | 2.1 | 9.4 | -184.2 | 34.8* | 8.7 | -0.1
O=C(Nc1ccccc1)c1c(O)[nH]c(=S)[nH]c1=O | -2.5 | 13.1 | 0.3 | -6.3 | 11.1 | -2.1 | nt | nt
CCOc1cc(/C=C2\C(=O)NC(=O)N(C)C2=O)cc([N+](=O)[O-])c1O | -7.6 | -4.4 | 2.4 | 1.2 | 20.2 | -3.8 | nt | nt
COc1ccc2c(c1O)[C@]13CCN(C)[C@H](C2)[C@@H]1CCC(=O)C3 | -1.6 | -15.7 | -0.1 | 5.0 | i | 96.4* | 23.3* | -0.9
CN1CCC23c4c5ccc(O)c4O[C@@H]2[C@H](O)C=CC3C1C5 (stereo partly drawn) | nt | 4.7 | nt | -2.0 | nt | nt | nt | nt
c1ccc2c(c1)-c1cccc3cccc-2c13 | 0.5 | 10.9 | 0.2 | 5.5 | -14.1 | 2.8 | nt | nt
Cc1ccc(N2Cc3ccccc3-n3nncc3C2)cc1 | nt | nt | -1.6 | nt | nt | nt | nt | nt
CC(Cc1ccccc1)NC(=O)Cc1ccc(N(C)C)cc1 (stereo not drawn) | -3.0 | 27.0 | -1.3 | 1.1 | 6.5 | -1.3 | nt | nt
CN(C)C1(CNC(=O)Nc2ccc(Cl)c(Cl)c2)CCCCC1 | -1.9 | -19.0 | -0.4 | 7.1 | -358.3 | 67.4* | -0.8 | -4.3
N#Cc1cc2c(nc1SCC(=O)Nc1cc(Cl)ccc1Cl)C1CCN2CC1 | -0.6 | -1.3 | -0.8 | 0.5 | 2.9 | -0.6 | nt | nt
COc1ccc(C(CNC(=O)CCc2ccsc2)N(C)C)cc1 (stereo not drawn) | -4.5 | 12.8 | -0.8 | 2.0 | i | 404.6* | 55.0* | -3.3
Cc1cc(N2CCNC[C@@H]2C)ccc1N1CC[C@@H](O)C1 | nt | nt | -1.6 | nt | nt | nt | nt | nt
O=C(NC1CCCCC1)N1Cc2ccc(Br)cc2-n2nncc2C1 | nt | nt | 0.3 | nt | nt | nt | nt | nt
CN1OC[C@@H]2CN3C4(C[C@@H]21)c1ccccc1C3(c1ccccc1)c1ccccc14 | nt | nt | 1.8 | nt | nt | nt | nt | nt
COC(=O)C1C2c3ccccc3OC1(C)N=c1s/c(=C/c3cnn(C)c3C)c(=O)n12 (stereo not drawn) | 1.1 | -38.7 | 0.5 | 13.8 | 3.8 | -0.7 | nt | nt
CC1CC(OC(=O)c2ccccc2)(c2ccccc2)C(C)CN1C (stereo not drawn) | -2.9 | 5.2 | -1.2 | -2.2 | 24.9 | -5.0 | nt | nt
SMILES | bovine MsrA act | HTR5A inv ag | MsrA inh | HTR5A ag ctr | OPRM1-OPRD1 inv | MOR-DOR ag | MOR-DOR ag conf | HTR5A ag counter
c1ccc(C2(N3CCCCC3)CCCCC2)cc1 | 4.5 | 17.9 | -0.2 | -7.7 | i | 373.9* | 345.9* | -1.8
CN(C)C(CNC(=O)Cc1ccc(Br)cc1)c1ccccc1 (stereo not drawn) | -2.4 | 1.8 | -0.5 | -0.6 | i | 141.4* | 213.8* | -4.5
CN1C2(C)c3ccccc3C1(c1ccccc1)c1ccccc12 | nt | nt | -0.7 | nt | nt | nt | nt | nt
Fc1ccc(CNCCc2c[nH]c3ccccc23)cc1 | -0.5 | -12.8 | 0.9 | 4.6 | 14.5 | -2.8 | nt | nt
C[C@@H]1O[C@@H](O[C@@H]2C=C3CCC4C(CC[C@]5(C)[C@@H](c6ccc(=O)oc6)CC[C@]45O)[C@@]3(C)CC2)[C@H](O)[C@H](O)[C@H]1O (stereo partly drawn) | -9.2 | -106.5 | -0.2 | 29.8* | -381.5 | 70.6* | 33.8* | 27.2*
O=C(NCCN1CCC2(CC1)C(=O)NCN2c1ccccc1)c1ccc(Cl)c(Cl)c1 | nt | nt | -0.4 | nt | nt | nt | nt | nt
CC1OC(OC2CC(O)C3(CO)C4C(O)CC5(C)C(C6=CC(=O)OC6)CCC5(O)C4CCC3(O)C2)C(O)C(O)C1O (stereo not drawn) | 0.7 | 0.1 | -0.4 | 26.1* | -403.7 | 80.0* | 5.0 | 3.3
CC1[C@H]2Cc3ccc(O)cc3[C@]1(C)CCN2CCc1ccccc1 (stereo partly drawn) | 3.0 | 18.9 | -1.5 | -8.2 | i | 338.9* | 315.0* | 0.3
COC1=CC2C3Cc4ccc(OC)c(O)c4C2(CCN3C)CC1=O (stereo not drawn) | -2.8 | -20.2 | 0.1 | 8.2 | 3.1 | -0.7 | nt | nt
CCC(=O)C(CCN1CCOCC1)(c1ccccc1)c1ccccc1 | 0.3 | 2.8 | -0.1 | 0.7 | i | 271.4* | 250.2* | -1.1
COC(=O)C1=CO[C@@H](C)[C@@H]2CN(CCc3c[nH]c4ccccc34)CC[C@H]12 | -2.6 | -12.6 | 0.0 | -8.1 | i | 91.6* | 122.8* | 1.0
O=c1[nH]c2cc(Cl)ccc2n1C1CCN(Cc2ccc(-c3nc4ccc(F)cc4nc3-c3ccccc3)cc2)CC1 | nt | nt | 0.9 | nt | nt | nt | nt | nt
COc1cc(C(=O)N/N=C/C23CC[C@@H](O)CC2(O)CC[C@@H]2[C@@H]3CCC3(C)C(C4=CC(=O)OC4)CCC23O)ccc1O (stereo partly drawn) | -2.8 | -21.7 | -0.3 | 6.9 | -33.8 | 6.4 | nt | nt
